Compounds with a hit are over-represented: about 2.2% of the library has one in this group of screens.
LGR2 inh: blocks bursicon-induced cAMP signaling via Drosophila LGR2; actives 0.35% (n = 380,000); HEK293 LGR2, CRE-luciferase, bursicon-stimulated, 4 h; AID 720647; inhibition, % at 9.99 µM;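 active means drop in luminescence signal, shown as inhibition above about 50% in the replicate tests, limit read from the data, passing the limit was not always enough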;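 further: agonist challenge used bursicon conditioned medium at about half maximal strength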
TROY NFkB inh: blocks TROY-dependent signaling in reporter cells | Q293 LMP1-TROYcd NF-kB luciferase reporter, 4 h | inhibition, % at 10 µM | actives 0.98% (n = 360,000) | AID 1347056;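 active means compounds whose plate-normalised and pattern-corrected inhibition of the luciferase reporter signal at the single screening dose is 50% or more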
TWEAK Fn14 block: blocks TWEAK-Fn14 interaction in a reporter cell assay. TWEAK-stimulated Fn14 reporter cells, luciferase luminescence, 8 h. inhibition, % at 10 µM. actives 2% (n = 360,000). AID 1159606; in the data active means inhibition above about 50%
HSP90 inh: blocks HSP90-mediated luciferase refolding in reticulocyte lysate. actives 0.91% (n = 290,000). Rabbit reticulocyte lysate, luciferase refolding luminescence, 3 h. inhibition, % at 5.6 µM;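 active means inhibition above the screen-wide mean plus 3 SD, computed separately per campaign, cut at about 16% in these data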;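 further: inhibitors lower the luminescence because luciferase stays unfolded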
Numbers stand for hits; - = inactive; ? = inconclusive; . = no result given.

SMILES	LGR2 inh	TROY NFkB inh	TWEAK Fn14 block	HSP90 inh
CCC(=O)Nc1ccc2c(c1)C(=O)N(C)C[C@H](OC)[C@@H](C)CN(C(=O)CC1CC1)[C@@H](C)CO2	-	.	.	.
O=C1/C(=C/c2ccc(O)c([N+](=O)[O-])c2)SC(=S)N1Cc1ccccc1	-	-	60	-
C[C@@H]1CN([C@H](C)CO)C(=O)c2cc(Br)cnc2O[C@@H]1CN(C)C(=O)c1ccc(F)cc1	-	.	.	.
O=C(O)C[C@@H]1CC[C@H](NC(=O)c2ccccc2F)[C@@H](CO)O1	-	.	.	.
S=C(Nc1ccc2nsnc2c1)NC1CCCCC1	-	-	-	-
Cc1ccc(NC2Sc3ccccc3NC2=O)cc1 (stereo not given)	-	-	56.0	-
Cc1cccc(-c2cc(C(=O)Nc3ccc4c(c3)OCCO4)c3ccccc3n2)c1	-	-	55.1	-
O=C(COC(=O)c1ccc2[nH]c3c(c2c1)CCCC3)Nc1ccccc1Cl	-	-	-	-
CSCC[C@H](NC(=O)OC(C)(C)C)C(=O)N/N=C/c1cccc2nccnc12	-	-	93.3	-
CC1(C)COC(/C=C/c2ccc([N+](=O)[O-])cc2)=N1	-	-	62	-
COc1cc(/C=C/c2nc(N)nc(-c3ccccc3O)n2)cc(OC)c1OC	-	-	53	-
CN1C(=O)NC(c2ccccc2)C2=C1CN(c1ccc3ccccc3c1)C2=O (stereo not given)	.	53	-	-
O=C(Nc1ccccc1)N[C@H]1CC[C@@H](CCNS(=O)(=O)c2cccc(F)c2)O[C@@H]1CO	-	.	.	.
Nc1nc2ccccc2cc1-c1cccs1	-	-	-	-
N#C[C@@H]1[C@H](c2ccc(C#Cc3cccc(F)c3)cc2)[C@@H](CO)N1C(=O)C1CC1	54	.	.	.
CC(C)NC(=O)Nc1cccc2c1O[C@@H](CN(C)Cc1ccc3c(c1)OCO3)[C@H](C)CN([C@H](C)CO)C2=O	-	.	.	.
CC1(C)CC(N2CCC(=O)N(C3CC(C)(C)NC(C)(C)C3)C2)CC(C)(C)N1	.	.	80.0	-
COc1cccc(CN(C)C[C@H]2OCc3cn(nn3)CCCC(=O)N([C@@H](C)CO)C[C@@H]2C)c1	-	.	.	.
CCC(=O)N(C)C[C@H]1Oc2cc(-c3ccc(F)cc3)ccc2S(=O)(=O)N([C@H](C)CO)C[C@H]1C	-	.	.	.
COc1ccc(-c2noc(CCC(=O)Nc3cccnc3)n2)cc1	-	-	-	-
Cc1nnc(NC(=O)c2ccc(S(=O)(=O)N3CCOCC3)cc2)s1	-	-	-	-
Cc1ccc(O)c(C(=O)c2cnn(-c3ccccc3)c2)c1	.	-	-	-
Cc1c(C(=O)O)nn(-c2cccc(C(F)(F)F)c2)c(=O)c1C#N	-	-	-	-
CC(=O)c1cccc(S(=O)(=O)N2CCC(C(=O)Nc3cccc(C(=O)NC4CC4)c3)CC2)c1	-	62.1	-	.
COc1cc(-c2nc(C(=O)NCC3CCCO3)cc3c2[nH]c2ccccc23)cc(OC)c1OC (stereo not given)	-	-	59	-
SMILES	LGR2 inh	TROY NFkB inh	TWEAK Fn14 block	HSP90 inh
CC1CCN(c2oc(-c3cccc4ccccc34)nc2C#N)CC1	-	-	-	-
NC(=O)c1ccc(NC(=O)C#Cc2ccccc2)cc1	-	-	89.4	-
COc1ccc(-c2nc(CN3CCN(c4ccccc4OC)CC3)c(C)o2)cc1	-	-	-	-
FC(F)(F)c1nc(N2CCN(c3ccccc3)CC2)nc2c1CCCCC2	.	57	94	-
CC=Cc1ccc2n(c1=O)C[C@H]1[C@H](CO)[C@@H](C(=O)NC3CCC3)[C@@H]2N1S(=O)(=O)c1cn(C)cn1 (mixture of isomers)	-	.	.	.
O=C(NC(Cc1c[nH]c2ccccc12)C(=O)N/N=C/c1ccc(Cl)cc1)c1cccs1 (stereo not given)	-	-	53	-
Cc1ccc(NC(=O)NCC2CC2(Cl)Cl)cc1 (stereo not given)	-	-	-	-
CCOC(=O)N1CCN(C(=O)C2CC(=O)N(Cc3ccc(OC)cc3)C2)CC1 (stereo not given)	.	.	72	-
C[C@@H]1CN([C@@H](C)CO)C(=O)c2cc(NS(=O)(=O)c3ccc(Cl)cc3)ccc2O[C@@H](C)CCCCO[C@H]1CN(C)CC1CC1	-	.	.	.
CCN(CC)S(=O)(=O)c1cccc(NC(=O)Nc2cccc(C(F)(F)F)c2)c1	.	56.4	78.5	-
COC(=O)c1ccc2c(=O)n(CCCCCC(=O)O)c(=S)[nH]c2c1	-	-	54	-
CC[C@@H](C)[C@H](NC(=O)OC(C)(C)C)c1nnc(S(=O)(=O)Cc2cc(C)ccc2C)o1	.	72.7	-	-
O=C(Cc1ccccn1)NCC[C@H]1CC[C@@H](NS(=O)(=O)c2ccc(F)cc2)[C@@H](CO)O1	-	.	.	.
C[C@H](CO)N1C[C@H](C)[C@@H](CN(C)Cc2cccc(C(=O)O)c2)Oc2ncc(C#C[C@@H](C)O)cc2C1=O	-	.	.	.
CO[C@@H]1CN(C)C(=O)c2ccc(NS(=O)(=O)CC(F)(F)F)cc2OC[C@@H](C)N(Cc2ccccn2)C[C@H]1C	-	.	.	.
N#Cc1nc(Nc2cccc(Cl)c2)c2ncn(C3CCCC3)c2n1	-	-	87	.
CCCNC(=O)N[C@H]1C=C[C@@H](CC(=O)NC2CCC2)O[C@@H]1CO	-	.	.	.
NC(=S)NN=Cc1nccc2c(C(F)(F)C(F)(F)C(F)(F)F)cccc12	-	-	-	.
O=C(CNc1cccc2ccccc12)N/N=C/c1ccc([N+](=O)[O-])cc1	-	-	82	-
Cc1ccc(NC(=O)Nc2ccc3c(c2)nc(C)n3C)cc1	-	-	-	-
COc1ccc(Oc2ccc(/C=C/C(=O)c3cccc(OC)c3)cc2[N+](=O)[O-])cc1	-	-	60	-
Cc1occc1C(=O)N/N=C/C=C/c1ccc(N(C)C)cc1	-	-	-	-
Cc1cc(C)nc(Sc2ccc([N+](=O)[O-])cc2[N+](=O)[O-])n1	-	-	58	-
Cc1c(/C(O)=C2\C(=O)C(=O)N(CCCN(C)C)C2c2ccco2)cnn1-c1ccccc1 (stereo not given)	-	79.5	80.4	.
C[C@@H]1CCCCO[C@@H](CN(C)C(=O)Nc2cccc3ccccc23)[C@H](C)CN([C@@H](C)CO)C(=O)c2cc(NC(=O)Nc3cccc4ccccc34)ccc2O1	-	.	.	.
SMILES	LGR2 inh	TROY NFkB inh	TWEAK Fn14 block	HSP90 inh
Cn1c(-c2ccccc2)c(C=O)c2ccccc21	-	-	-	-
CCCCSc1nc(CCC)cc(=O)[nH]1	.	-	92	-
C[C@H]1CN([C@@H](C)CO)C(=O)c2cc(-c3ccccc3F)cnc2O[C@@H]1CN(C)C(=O)c1cnccn1	-	.	.	.
O=C(C[C@@H]1CC[C@H]2[C@@H](COC[C@H](O)CN2C(=O)c2ccncc2)O1)NCc1cccc(F)c1	-	.	.	.
Cc1ccc(NC2=C/C(=N\S(=O)(=O)c3cccs3)c3ccccc3C2=O)c(C)c1	.	69.2	94.8	26.4
O=C(Nc1nnc(SCC(=O)N2CCOCC2)s1)c1ccccc1	-	73	71	-
CO[C@@H]1CN(C)C(=O)c2cc(NC(=O)Nc3ccc4c(c3)OCO4)ccc2OC[C@H](C)NC[C@@H]1C	-	.	.	.
COc1ccccc1S(=O)(=O)N1CC[C@H]2[C@H](CO)Nc3ccc(-c4ccc(F)cc4)cc3[C@H]21	-	.	.	.
O=C(Nc1ccc(-c2nc3ccccc3[nH]2)cc1)C1CCCO1 (stereo not given)	?	-	73	-

Screening data: PubChem BioAssay, several laboratories
